According to PubChem BioAssay AID2783 (National Center for Advancing Translational Sciences (NCATS), 2010):
Results filed as inconclusive are left out. The source made the active and inactive calls. Calls follow the shape of the dose curve; as a rule, active = well fitted inhibition curve with a large enough effect in the polarisation, with a control signal flat (not every such curve was filed as active); inconclusive = small, poorly fitted or top-dose-only effect, or effect the other way, or a change in a side signal; inactive = no such curve, though single readings can be large or run the other way; the % refers to the polarisation.

Target: Menin (Homo sapiens) (UniProt O00255)
Assay: Confirmation of Inhibitors Targeting the Menin-MLL Interaction in MLL Related Leukemias: Competition With Fluorescein Labeled MLL-derived Peptide
Conditions: Fluorescence polarization, fluorescein-MLL peptide displacement from menin; series mostly up to 100 µM; activity change, negative = inhibition: at the top concentration
From the text: qHTS Assay for Inhibitors Targeting the Menin-MLL Interaction in MLL Related Leukemias
NIH Chemical Genomics Center [NCGC]
NIH Molecular Libraries Probe Centers Network [MLPCN]
Assay Submitter (PI): Jolanta Grembecka, Tomasz Cierpicki, University of Virginia
Translocations of the MLL (Mixed Lineage Leukemia) gene are frequently found in human leukemias affecting both children and adults. Fusion of MLL to one of more than 60 genes results in generation of oncogenic proteins upregulating Hox genes, which are vital to blood cell development. Patients harboring fusion of the MLL gene suffer from aggressive leukemias and respond poorly to available therapies. All of the oncogenic fusion proteins have a preserved N-terminal fragment of MLL that has been identified to interact with menin. It has been recently discovered that association with menin is critical to the leukemogenic activity of the MLL fusion oncoproteins. Selective targeting of the menin-MLL interaction could provide an attractive therapeutic approach to develop novel drugs for MLL-related leukemias. Small molecules blocking the menin-MLL interaction should reverse the oncogenic potential of MLL fusion proteins.
We have developed and optimized a fluorescence polarization-based assay for the identification of Menin-MLL inhibitors. The assay was run employing two different MLL-derived peptides. The present assay uses a 12 amino acid peptide labeled with fluorescein at its N-terminus. This peptide consists of the menin high affinity binding motif from MLL and is potently bound by menin. Another peptide with a mutated sequence, labeled with Texas Red, was used in parallel as a less stringent screen for inhibitors.
The present assay was run to confirm the activity of hits from the primary screen.
The Menin protein, the MLL-wild type (w.t.) derived peptide (N-terminal 12 amino acids), the MLL-derived peptide labeled with Texas Red and the MLL-w.t. peptide labeled with Fluorescein were kindly supplied by laboratory of Dr. Jolanta Grembecka, University of Virginia. All protein and peptide solutions were stored in single use aliquots at -80C. The Eu3+ Cyrptate-conjugated mouse monoclonal antibody anti-6 Histidine (Eu3+-AB) and the Streptavidin-XL665 conjugate (XL665) were purchased from Cisbio International (Bedford, MA). All antibody and XL665 conjugate solution stocks were stored in single use aliquots at -20C. The Buffer components for all assays were purchased from Sigma-Aldrich (St. Louis, MO) and Invitrogen (Carlsbad, CA).
1. FP reaction buffer: 50 mM Tris-HCl pH 7.5, 50 mM NaCl, 1mM DTT.
Before use, 0.05% BSA is added.
2. Menin protein, MLL-w.t. labeled with fluorescein, MLL-mutant peptide labeled with texas red.
Stored in singe use aliquots at -80C.
3. MLL-w.t. unlabeled peptide as positive control: 10 uM final in FP buffer.
1. Prepare Menin at 200 nM, MLL-w.t.-fluorescein at 25 nM, and MLL-mutant-texas red at 50 nM mixture in FP buffer.
2. Prepare Menin at 200 nM, MLL-w.t.-fluorescein at 25 nM, MLL-mutant-texas red at 50 nM, and 10 uM MLL-w.t. unlabeled mixture in FP buffer.
3. Prepare MLL-w.t.-fluorescein at 25 nM and MLL-mutant-texas red at 50 nM mixture in FP buffer.
3. Dispense 4 ul per well of reagent in step 1 in columns 2, 4 - 48 in a black 1536 well plate, dispense 4 ul per well of reagents from steps 2 and 3 in columns 1 and 3 respectively. Incubate plate at ambient for 15 minutes.
4. Transfer 23 nl per well of compound to plate and incubate at ambient for 1 hr.
5. Read fluorescence polarization for each label using the PerkinElmer Envision.
Envision protocol for fluorescein: FITC FP Dual Enh Mirror, Excitation filter 480, Emission filter (1) P-pol 535, Emission filter (2) S-pol 535
Envision protocol for texas red: FP Dual Enh Mirror, Excitation filter 555, Emission filter (1) P-pol 632, Emission filter (2) S-pol 632
% is scaled to controls: 0 for no effect and ±100 for the full control effect.

Sequence of Menin (Homo sapiens) (O00255 whole entry, looked up): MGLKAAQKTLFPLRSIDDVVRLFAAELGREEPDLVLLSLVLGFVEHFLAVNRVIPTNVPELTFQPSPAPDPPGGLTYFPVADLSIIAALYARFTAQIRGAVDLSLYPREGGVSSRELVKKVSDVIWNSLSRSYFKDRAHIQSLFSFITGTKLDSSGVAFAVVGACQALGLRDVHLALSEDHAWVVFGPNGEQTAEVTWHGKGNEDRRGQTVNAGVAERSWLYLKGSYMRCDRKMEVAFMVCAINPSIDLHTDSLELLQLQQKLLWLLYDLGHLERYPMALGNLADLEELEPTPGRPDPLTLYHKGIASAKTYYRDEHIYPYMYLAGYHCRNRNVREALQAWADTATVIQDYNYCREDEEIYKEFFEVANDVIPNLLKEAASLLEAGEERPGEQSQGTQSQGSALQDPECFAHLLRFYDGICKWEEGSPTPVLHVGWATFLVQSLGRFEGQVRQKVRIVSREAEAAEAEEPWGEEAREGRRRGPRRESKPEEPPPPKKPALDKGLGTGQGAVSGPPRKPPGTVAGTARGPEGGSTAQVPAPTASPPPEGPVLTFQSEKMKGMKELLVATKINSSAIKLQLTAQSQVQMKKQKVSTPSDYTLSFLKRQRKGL

Activity change, negative = inhibition, inactive:
CCc1nnc(NC(=O)C2(C)COC(c3ccc(OC)cc3)OC2)s1 (stereo not given) -15.7%, COc1ccc2nc(NC(=O)CSc3nnc(N)s3)sc2c1 1.97%, CCN(CCn1cccn1)Cc1ccccc1OCC(O)CN1CCc2ccccc2C1 (stereo not given) -28.7%, CC(=O)c1cccc(OCC(O)CNCC2COc3ccccc3O2)c1 (stereo not given) 0.566%, CC(=O)c1ccc2c(c1)N(CCCN1CCC(CCO)CC1)c1ccccc1S2 -8.17% [at 50.1 µM], COc1ccc(-c2csc(NC(=O)c3cc(-c4cccs4)nc4ccccc34)n2)c(OC)c1 -10.6%, O=C(NC(=S)Nc1ccccc1)c1cc(-c2ccccc2)nc2ccccc12 -1.95% [at 288 µM], Cc1ccc(C(=O)Sc2cccccc2=O)cc1 0.406% [at 288 µM], COc1cccc(C(=O)/C=C/Nc2ccc(S(=O)(=O)Nc3ccc(C(C)=O)cc3)cc2)c1 19.2% [at 288 µM], Cc1ccc(-c2cc(C(=O)Nc3cc(C)ccc3O)no2)cc1 -2.22%, COc1cc(NC(=O)c2cccnc2)c(OC)cc1NC(=O)c1ccc(Br)cc1 2.22%, COc1ccc(N(CC(=O)NC2CC3CCC2C3)S(=O)(=O)c2ccc(C)cc2)cc1OC (stereo not given) 8.09%, COc1ccccc1C(=O)Nc1ccccc1SC(=O)c1ccccc1OC 15.3% [at 288 µM], Cc1cc2ccccc2nc1SCC(=O)Nc1nc(-c2ccccc2)cs1 17.8% [at 288 µM], CN(C)CCCOc1ccc2c(c1)Sc1ccccc1CC2=O -23.1%, COc1ccccc1N(CC1CO1)S(=O)(=O)c1ccccc1 (stereo not given) -17.6%, COC1=C(Nc2ccccc2)C(=O)c2ccccc2C1=O -1.54% [at 288 µM], CCOc1ccc(NC(=O)c2cccc(OC(=S)N3CCC(C)CC3)c2)cc1 -20.4%, COC(CSc1nc(N)c2c3c(sc2n1)CN(C)CC3)OC -18.1%, CCCN1CCN(CC(O)COC(c2ccc(OC)cc2)c2ccc(OC)cc2)CC1 (stereo not given) 1.78%, CN1C[C@@H]2C[C@H]1CN2c1cc2c(cc1F)c(=O)c(C(=O)O)cn2C1CC1 -17.6%, O=C(CS)Nc1ccc2ccccc2c1 -23%, Cc1ccc(NS(=O)(=O)c2csc(C(N)=O)c2)cc1C 1.62% [at 288 µM], CCn1ncc(C(=O)Nc2cc(C)on2)c1C -11.3%, CCOc1ccc2c(c1)C(NC(C)=O)C(=O)N2CCN1CCOCC1 (stereo not given) -25.5%, CC(=O)c1cccc(NS(=O)(=O)c2ccc(N/C=C\C(=O)c3ccc(F)cc3)cc2)c1 -7.96%, COC(=O)COc1ccc(C(C2C(=O)CC(C)(C)CC2=O)C2C(=O)CC(C)(C)CC2=O)cc1 -17.7%, CC1CCCCN1S(=O)(=O)c1ccc(C(=O)Nc2ccccc2-c2nc3ccccc3[nH]2)cc1 (stereo not given) 8.04% [at 288 µM], CC(c1ccncn1)N(C)Cc1nc(-c2ccc(C(F)(F)F)cc2)no1 (stereo not given) -10.2%, CCC(=O)Nc1ccc(-c2cc(-c3ccccc3)nc(-c3ccc(NC(=O)CC)cc3)n2)cc1 6.74% [at 288 µM], c1ccc2c(c1)nc(N1CCOCC1)c1c3ccccc3[nH]c21 -2.11% [at 288 µM], COC(=O)Cc1c(C)nc2nc(-c3ccc(OC)cc3)[nH]n2c1=O -3.09% [at 288 µM], CCCN(CCC)CCCNC(=O)c1cc2c(=O)[nH]c3ccccc3c2s1 -12%, O=C(Nc1nnc(-c2ccccc2SCc2ccccc2)s1)Nc1ccccc1F -5.58%, O=C(c1cc(F)c(F)cc1Cl)N1CCN(c2ncccn2)CC1 -2.83%, Cc1ccc(-c2csc(NC(=O)c3ccc(S(=O)(=O)N4CCc5ccccc54)cc3)n2)cc1 -0.485%, COc1ccccc1NS(=O)(=O)c1cc(NC(=O)Nc2ccccc2)ccc1N1CCCCC1 -15.4%, O=C(CSc1nc(O)cc(=O)n1-c1ccccc1)c1ccc(Br)cc1 -15.8%, O=C(Nc1cc(Br)ccc1O)c1cc(-c2ccccc2)on1 -3.69%, COc1cccc(-c2nn(-c3ccccc3)cc2/C=C\C(=O)c2cccs2)c1 -5.34%
